Measured values taken from PubChem BioAssay AID2685 (National Center for Advancing Translational Sciences (NCATS), 2010).
Hit rate of the full screen: of about 320,000 compounds, about 2,100 (0.66%) were called active. Another 53% or so got no clear call; they are omitted. Calls come from the whole dose curve; as a rule, active = well fitted inhibition curve with a large enough effect in the signal ratio, with a control signal flat (not every such curve was filed as active); inconclusive = small, poorly fitted or top-dose-only effect, or effect the other way, or a change in a side signal; inactive = flat fitted curve, though single readings scatter; the % refers to the signal ratio. The full list was thinned out, with actives kept by preference.

assay: qHTS Assay for Lipid Storage Modulators in Drosophila S3 Cells; settings: BODIPY lipid droplet fluorescence, 18-24 h, cells fed with added oleic acid; cell number change: measured here: cell count max response; series mostly up to 46.1 µM; lipid storage change, negative = inhibition: at the top concentration;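 for cell number change: cells counted by Cell Tracker Red CMTPX staining in the red channel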; for lipid storage change, negative = inhibition: % is set by controls: 0 for no effect and ±100 for the full control effect
Outline: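 Drosophila S3 cells got compounds at several concentrations plus oleic acid (400 uM solution). Laser-scanning cytometry with 488 nm excitation read lipid droplets at 500-530 nm and cells at 575-640 nm. Percent activity was relative to 20 uM Triacsin C.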
Potency is the fitted concentration of half-maximal effect.

For `O=C(NCc1c(Cl)cccc1Cl)c1ccc2nnsc2c1`, which “lipid storage change, negative = inhibition” value is on record?
The value was 0.193% (inactive).

And the cell number change?
Its cell number change is 12.5%.

For `O=C(NCCS(=O)(=O)c1ccc(Br)cc1)c1ccccc1`, which “lipid storage change, negative = inhibition” value is on record?
The value was -10.3% (inactive).

And the cell number change?
Its cell number change is 14%.

Which results are given for `O=C(CN(C(=O)CCC(=O)Nc1ccccn1)c1ccc2c(c1)OCCO2)NCCc1ccccc1`?
outcome: inactive; cell number change: -14.1%

For `CCOc1ccc(NC(=NCc2ccc3c(c2)OCO3)SC2CC(=O)N(c3ccc(OCC)cc3)C2=O)cc1` (stereo not drawn), which “lipid storage change, negative = inhibition” value is on record?
Its value is -5.4% (inactive).

What about the cell number change of the same compound?
Its cell number change is 1.82%.

For `Cc1ccc(S(=O)(=O)Cc2ccc([N+](=O)[O-])cc2)cc1`, which “lipid storage change, negative = inhibition” value is on record?
Its value is -23.4% (inactive).

And the cell number change?
The cell number change was -6.56%.

For `O=S(=O)(Nc1ccc(Cl)cn1)c1ccccc1`, which “lipid storage change, negative = inhibition” value is on record?
Its value is -4.96% (inactive).

And the cell number change?
The cell number change was 14.4%.

Which “outcome” value does the source give for `O=C(Cc1ccc(F)cc1)Nc1c(C(=O)N2CCN(c3ncccn3)CC2)oc2ccccc12` here?
The value was “inactive”.

What about the cell number change of the same compound?
The cell number change was 26.3%.

Which Potency does the source give for `COC(=O)c1cc(C)sc1NC(=O)CC1Nc2ccccc2NC1=O` (stereo not drawn) here?
Its Potency is 16.4 µM (active).

And the cell number change?
Its cell number change is -20.6%.

For `COc1ccc([C@@H]2[C@@H]3C(=O)N(C(C)(C)C)C(=O)[C@@H]3[C@]3(Cc4ccc(Cl)cc4)C(=O)N(c4ccc(OC)cc4)C(=O)N23)cc1`, which “lipid storage change, negative = inhibition” value is on record?
The value was 11.9% (inactive).

What about the cell number change of the same compound?
Its cell number change is 16%.

For `Cc1cc(NC(=O)Nc2cccc([N+](=O)[O-])c2)no1`, which “lipid storage change, negative = inhibition” value is on record?
The value was 18.7% (inactive).

For `COc1ccc(Cl)cc1NC(=O)CCn1c(=O)oc2ccccc21`, which “lipid storage change, negative = inhibition” value is on record?
Its value is -13.1% (inactive).

Which Potency does the source give for `Cc1ccccc1-n1ncc2c1CC(C)(C)CC2NC(=O)CSc1ccncc1` (stereo not drawn) here?
Its Potency is 0.461 µM (active).

And the cell number change?
The cell number change was -2.05%.

Which “lipid storage change, negative = inhibition” value does the source give for `COC(=O)c1cc(CNC(=O)c2sccc2-c2ccccc2)ccc1OC` here?
Its value is -18.3% (inactive).

And the cell number change?
The cell number change was -10.7%.

With `CCS(=O)(=O)c1ccc2c(c1)NC(=O)C(CCO)O2` (stereo not drawn) as the compound, how does the “lipid storage change, negative = inhibition” value read?
Its value is -3.89% (inactive).

What about the cell number change of the same compound?
The cell number change was 7.6%.

Which Potency does the source give for `COc1ccc(N2CCN(C(=O)CSc3nnc(C)c(=O)[nH]3)CC2)cc1` here?
The Potency was 29.1 µM (active).

What about the cell number change of the same compound?
The cell number change was 2.46%.

Which Potency does the source give for `O=c1c(Cl)c(Cl)cnn1Cc1ccccc1Cl` here?
Its Potency is 14.6 µM (active).

What about the cell number change of the same compound?
Its cell number change is -22.7%.

Which results are given for `COCCCNC(=O)CN(c1cccc(Cl)c1)S(C)(=O)=O`?
lipid storage change, negative = inhibition: 4.41% (inactive); cell number change: -7.55%

Which “lipid storage change, negative = inhibition” value does the source give for `O=C1CN(C(=O)c2ccccc2F)C(c2ccc(F)cc2)c2cc(Br)ccc2N1` (stereo not drawn) here?
Its value is -0.107% (inactive).

What about the cell number change of the same compound?
The cell number change was -12.8%.

What does the source list for `Cn1cc(CCC(=O)N2CCCC(CCC(=O)NCc3ccccc3F)C2)cn1` (stereo not drawn)?
outcome: inactive; cell number change: 3.88%

Which results are given for `CC(=O)Nc1ccc(Nc2nc(C)cc(C)n2)cc1`?
lipid storage change, negative = inhibition: -1.44% (inactive); cell number change: 7.77%

For `Cn1c(N2CCOCC2)c(/C=N/OC(=O)c2cccnc2Cl)c2ccccc21`, which “outcome” value is on record?
The value was “inactive”.

Which “lipid storage change, negative = inhibition” value does the source give for `O=C(COC(=O)C1CSC2(c3ccc(F)cc3)CCC(=O)N12)NC(=O)NC1CCCC1` (stereo not drawn) here?
The value was -22.5% (inactive).

What about the cell number change of the same compound?
Its cell number change is 8.51%.

For `Cc1cnc(NC(=O)CCNC(=O)c2ccccc2Cl)s1`, which “lipid storage change, negative = inhibition” value is on record?
Its value is -19.1% (inactive).

Which “lipid storage change, negative = inhibition” value does the source give for `Cc1noc(C(=O)NCc2cccnc2)c1Cl` here?
The value was 1.19% (inactive).

And the cell number change?
The cell number change was 3.97%.

Which “lipid storage change, negative = inhibition” value does the source give for `CCOC(=O)Nc1ccc2c(CN3CCN(S(=O)(=O)c4ccccc4)CC3)cc(=O)oc2c1` here?
Its value is 4.48% (inactive).

And the cell number change?
Its cell number change is 3.64%.

Which results are given for `O=C(NCC1CCCN(C(=O)Cc2ccccc2Cl)C1)c1ccc(F)cc1` (stereo not drawn)?
outcome: inactive; cell number change: 17.2%

Which “lipid storage change, negative = inhibition” value does the source give for `CC(=O)c1ccccc1NC(=O)COC(=O)c1c(C)nn(-c2ccccc2)c1C` here?
The value was 0.367% (inactive).

What about the cell number change of the same compound?
Its cell number change is -19.3%.

Which “outcome” value does the source give for `CN(C)S(=O)(=O)c1cccc(NC(=O)COC(=O)CNC(=O)c2ccccc2F)c1` here?
Its value is “inactive”.

Which Potency does the source give for `CC(=O)c1ccccc1NC(=O)COC(=O)/C(=C/c1ccccc1)n1nnnc1C` here?
The Potency was 7.31 µM (active).

What about the cell number change of the same compound?
Its cell number change is -27.9%.

With `CN(C)S(=O)(=O)c1cccc(NC(=O)CSc2nnnn2-c2ccccc2)c1` as the compound, how does the “lipid storage change, negative = inhibition” value read?
The value was -9.83% (inactive).

And the cell number change?
The cell number change was -3.51%.

For `CN(C)S(=O)(=O)c1cccc(NC(=O)COC(=O)C2(c3ccccc3F)CCCC2)c1`, which Potency is on record?
The Potency was 8.2 µM (active).

What about the cell number change of the same compound?
The cell number change was -25.4%.

For `Cc1nnnn1/C(=C\c1ccccc1)C(=O)OCC(=O)NC(C)(C)C`, which Potency is on record?
The Potency was 4.11 µM (active).

What about the cell number change of the same compound?
Its cell number change is -11.4%.

With `CC(=O)c1ccccc1NC(=O)COC(=O)c1ccccc1NC(=O)c1ccccc1` as the compound, how does the “lipid storage change, negative = inhibition” value read?
The value was -2.12% (inactive).

What about the cell number change of the same compound?
Its cell number change is -15%.

With `CC(C)(C)NC(=O)COC(=O)c1ccccc1Oc1ccccc1` as the compound, how does the “lipid storage change, negative = inhibition” value read?
The value was 8.37% (inactive).

What does the source list for `NS(=O)(=O)c1cccc(NC(=O)COC(=O)C2(c3cccc(F)c3)CCCC2)c1`?
lipid storage change, negative = inhibition: 14.4% (inactive); cell number change: -1.45%

For `Cc1cc(C(=O)OCC(=O)Nc2cccc(S(=O)(=O)N(C)C)c2)c2ccccc2n1`, which “lipid storage change, negative = inhibition” value is on record?
The value was -9.59% (inactive).

And the cell number change?
Its cell number change is -13.9%.

Which results are given for `CC(C)(C)NC(=O)COC(=O)C1c2ccccc2Oc2ccccc21`?
lipid storage change, negative = inhibition: 22.1% (inactive); cell number change: -10.4%

Which Potency does the source give for `Cc1nnnn1/C(=C\c1ccccc1)C(=O)OCC(=O)Nc1cccc(S(=O)(=O)N(C)C)c1` here?
The Potency was 3.66 µM (active).

What about the cell number change of the same compound?
Its cell number change is -25%.

For `COc1ccc(C2N(c3ccc4c(c3)OCCO4)C(=O)C2(F)F)cc1OC` (stereo not drawn), which “lipid storage change, negative = inhibition” value is on record?
Its value is -8.57% (inactive).

And the cell number change?
Its cell number change is -17.8%.

Which results are given for `Cc1c(Cl)cccc1NC(=O)NCc1ccc(F)cc1`?
lipid storage change, negative = inhibition: -7.7% (inactive); cell number change: 3.73%

Which “outcome” value does the source give for `COc1cccc(-c2noc(C3CCCN(C(=O)c4cccc(F)c4)C3)n2)c1` (stereo not drawn) here?
Its value is “inactive”.

And the cell number change?
Its cell number change is -8.07%.

For `CCOc1ccc(N(CC(=O)Nc2ccc(C)c(C)c2)S(=O)(=O)c2c(C)[nH]c(=O)[nH]c2=O)cc1`, which “lipid storage change, negative = inhibition” value is on record?
The value was 17.7% (inactive).

And the cell number change?
The cell number change was 10.2%.

Which “lipid storage change, negative = inhibition” value does the source give for `CCC(C)NC(=O)C(=O)NCc1ccncc1` (stereo not drawn) here?
The value was 0.0372% (inactive).

And the cell number change?
Its cell number change is -9.14%.

Which “lipid storage change, negative = inhibition” value does the source give for `CCc1ccc2oc(C(=O)N3CCN(C)CC3)cc(=O)c2c1` here?
The value was 5.21% (inactive).

What about the cell number change of the same compound?
Its cell number change is 14.4%.

What does the source list for `CC1C/C(=C\c2cccnc2)C(=O)/C(=C/c2cccnc2)C1` (stereo not drawn)?
Potency: 5.17 µM (active); cell number change: -29%

Which Potency does the source give for `O=C1/C(=C/c2cccnc2)CCC/C1=C\c1cccnc1` here?
The Potency was 14.6 µM (active).

And the cell number change?
The cell number change was -13.8%.

Which results are given for `CC1C/C(=C/c2cccs2)C(=O)/C(=C/c2cccs2)C1` (stereo not drawn)?
lipid storage change, negative = inhibition: 0.0093% (inactive); cell number change: -17.9%

What does the source list for `O=C1/C(=C/c2cccnc2)CC/C1=C\c1cccnc1`?
lipid storage change, negative = inhibition: 6.31% (inactive); cell number change: -4.02%

Which “lipid storage change, negative = inhibition” value does the source give for `O=C1/C(=C/c2cccnc2)Cc2ccc(Cl)cc21` here?
The value was 23.8% (inactive).

What about the cell number change of the same compound?
The cell number change was 24.8%.

For `CC(C)/C=C1\CC/C(=C\c2cccnc2)C1=O`, which “lipid storage change, negative = inhibition” value is on record?
The value was 0.736% (inactive).

And the cell number change?
Its cell number change is -13.9%.

With `CN(C)c1cccc(C(=O)NNC(=O)NC2CCCCC2)c1` as the compound, how does the “lipid storage change, negative = inhibition” value read?
Its value is 0.926% (inactive).

What about the cell number change of the same compound?
The cell number change was -5.42%.

Which “outcome” value does the source give for `Cc1cccc2cc(CN(CC3CCCO3)S(=O)(=O)c3ccccc3)c3nnnn3c12` (stereo not drawn) here?
Its value is “inactive”.

What about the cell number change of the same compound?
The cell number change was 3.31%.

Which results are given for `CC(CC(=O)Nc1cccc(F)c1)S(=O)(=O)c1ccc2c(c1)NC(=O)CO2` (stereo not drawn)?
outcome: inactive; cell number change: 6.92%

With `O=C(Nc1cccc([N+](=O)[O-])c1)Nc1cccc([N+](=O)[O-])c1` as the compound, how does the “lipid storage change, negative = inhibition” value read?
The value was -13.5% (inactive).

What about the cell number change of the same compound?
Its cell number change is -6.97%.

For `CC(C)(C)Cc1nnc(NS(=O)(=O)c2ccccc2)s1`, which “lipid storage change, negative = inhibition” value is on record?
The value was -13.2% (inactive).

And the cell number change?
The cell number change was -0.602%.

With `O=C(O)c1cccnc1C(=O)O` as the compound, how does the “lipid storage change, negative = inhibition” value read?
Its value is 2.1% (inactive).

And the cell number change?
The cell number change was -2.7%.

For `COC(c1ccccc1)c1nnc(CCC(=O)N2CCCCCCC2)o1` (stereo not drawn), which “lipid storage change, negative = inhibition” value is on record?
Its value is 11.6% (inactive).

And the cell number change?
Its cell number change is 7.76%.

Which results are given for `O=C1C=C(N2CCOCC2)c2ccccc2C1=O`?
Potency: 4.11 µM (active); cell number change: -6.93%

With `Cc1ccnc2nc(C(=O)OCC(=O)N(CC(C)C)C3CCS(=O)(=O)C3)nn12` (stereo not drawn) as the compound, how does the “lipid storage change, negative = inhibition” value read?
The value was 9.53% (inactive).

What about the cell number change of the same compound?
The cell number change was 2.08%.

Which “lipid storage change, negative = inhibition” value does the source give for `O=C1CCCN1S(=O)(=O)c1ccccc1` here?
The value was -16.7% (inactive).

And the cell number change?
The cell number change was -14.6%.

With `O=C1CNC(=O)N1CC(=O)N1CCCc2ccccc21` as the compound, how does the Potency read?
The Potency was 29.1 µM (active).

And the cell number change?
Its cell number change is -34.5%.

For `CCc1c(C)sc(NC(=O)c2cccs2)c1C#N`, which “lipid storage change, negative = inhibition” value is on record?
Its value is -1.11% (inactive).

What about the cell number change of the same compound?
The cell number change was -15.6%.
